Measured values: PubChem BioAssay (NCI)
The panel holds about 79,000 compounds, 15% with a hit somewhere; the sample as a whole holds those more often. A number with no mark means an inactive call. Activity calls are given as the source filed them. No stated cut-off is given here; in the data, active means growth inhibition above about 70%; inactive means the rest.

Assay: NCI Yeast Anticancer Drug Screen. Data for the rad50 strain (AID 155);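 further: 0% = growth of vehicle-only cultures of the same strain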
Settings: S. cerevisiae rad50 strain growth inhibition; at 50.0 µM; stronger effect = higher value
Outline: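 Vehicle-treated cultures provide the reference for the growth inhibition reported for compound-exposed, repair-deficient yeast.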

Row | Structure (SMILES) | growth inhibition
1 | CC(=N/NC(=S)NCCN1CCCC1)/C(C)=N\NC(=S)NCCN1CCCC1 | 50.6%
2 | CN(CCN(C)C(=O)CCn1cc(F)c(=O)[nH]c1=O)C(=O)CCn1cc(F)c(=O)[nH]c1=O | 26.1%
3 | COC(=O)c1ccccc1NC(=O)C(=O)NNC(=O)c1ccncc1 | 10.3%
4 | O=C(c1ccccc1)c1ccccc1O | -16.6%
5 | COC(=O)C1=C(O)c2cc(-c3ccccc3)c(-c3ccccc3)c(C#N)c2NC(=O)C1 | 32.5%
6 | COc1cc(/C=C/Cc2cc3c(cc2OCCO)OCO3)cc(OC)c1OC | -1.05%
7 | CCCCCCCc1ccc(N=Cc2ccc(OCCC)cc2)cc1 | 98.8% (active)
8 | C/C(CC(=O)Nc1ccc(C)cc1C)=N/N=C(N)N | -10.8%
9 | CCN(CC)CCOC1(Cc2ccccn2)CCCCC1 | 1.2%
10 | COC(=O)c1ccc2c(c1)nnn2C(C)=O | -9.55%
11 | c1ccc2c(c1)cnc1cc3c(cc12)ncc1ccccc13 | 8.05%
12 | CCOC(=O)c1ccc(NC(=O)Nc2ccc(OC)c([N+](=O)[O-])c2)cc1 | -5.9%
13 | COc1cc(C2(C)SCCCS2)cc(OC)c1OC | -10.9%
14 | COc1ccccc1/C=C(\S)C(=O)O | -18.9%
15 | COC(=O)c1cc(C)c(C(=O)O)c(C)c1 | 13%
16 | O=C(NO)c1c(F)c(F)c(C(=O)NO)c(F)c1F | -2.5%
17 | CNn1c(-c2ccc(C)cc2)n[nH]c1=O | 8.95%
18 | CCc1ccc(-c2c(-c3ccccc3)c(-c3ccccc3)c(-c3ccccc3)c(-c3ccccc3)c2-c2ccccc2)cc1 | 31.1%
19 | CC(c1ccccc1)C1OCCO1 (stereo not given) | -7.45%
20 | Cc1cc(N(CCOS(C)(=O)=O)CCOS(C)(=O)=O)ccc1C=Nc1ccc(C(=O)O)c(O)c1 | 82.8% (active)

Row | Structure (SMILES) | growth inhibition
21 | Nc1ncnc2c1ncn2C1OC(CSCc2ccc(Cl)cc2)C(O)C1O (stereo not given) | 26.6%
22 | C[S+](C)c1ccc(Cl)cc1 | -1.45%
23 | N=S(c1ccccc1)c1ccccc1[N+](=O)[O-] (stereo not given) | 16.2%
24 | CC(=O)Nc1ccc(S(=O)(=O)CCS(=O)(=O)c2ccc(NC(C)=O)cc2)cc1 | 7.35%
25 | CCCCCCCCCCCCCCCCOc1ccccn1 | -9.75%
26 | COc1ccc2ccc3c(OC(C)=O)ccc(CCN(C)C(C)=O)c3c2c1OC(C)=O | 19.1%
27 | COc1ccc2c(c1)C1(C)CCCC(C)(CO)C1CC2 (stereo not given) | 37%
28 | CSc1c2c(c(C)c3c1[nH]c1ccccc13)C=NCC2 | 10.8%
29 | Brc1cn2[n+](c1)[B-]n1cc(Br)c[n+]1[B-]2 | 0.85%
30 | COc1ccc(NC(=O)/C(Cc2nc3ccccc3[nH]c2=O)=N\O)c(OC)c1 | -1.85%
31 | O=C(NC1CCC(CC2CCCCC2)CC1)c1ccccc1 (stereo not given) | -14.7%
32 | CCCOc1nc(N)c2cnn(C3CCCCO3)c2n1 (stereo not given) | -14.9%
33 | C=CCc1ccc(OC(=O)Nc2cccc(OC)c2)c(OC)c1 | 74.5% (active)
34 | CCCCCCC(=O)N1CC(C)OC(C)C1 (stereo not given) | 0.6%
35 | BrC1CC2CC1C1C2CC2OC21 (stereo not given) | -26.9%
36 | Cc1cc(NC(=O)C(=O)CC(=O)c2ccc(Cl)s2)no1 | -51.3%
37 | O=[N+]([O-])c1ccc(-c2ccc([N+](=O)[O-])cc2)cc1 | -2.05%
38 | COC(=O)c1ccccc1C1CN=NC12Cc1c(ccc3c1CCC3)C2=O (stereo not given) | -4.35%
39 | CNC(=O)CN(CC(=O)NC)C(=O)NC | 9.95%
40 | CN/C=C(/c1ccc(OC)cc1)C(O)c1ccc(OC)c(OC)c1 (stereo not given) | -17.9%
